In the first experiment the target is MAPK4. The experiment is described as follows: pooled miR-30 sensor sort-seq; sequence = guide strand. Particulars: shRNA.
TTCTTCACAGCGACCTTCCGGC: the sensor-assay potency score (higher = more potent) was 0.22.

TTGCTGATTAGATTTAAGGTGC showed a sensor-assay potency score (higher = more potent) of -0.432.

In turn, TTGTAGTCGCAGGAGCGCCCGT showed a sensor-assay potency score (higher = more potent) of -1.23.

For the sequence TAAGTTTCTAATGTGTTGCAGG, the sensor-assay potency score (higher = more potent) is -0.429.

Sequence TCTGAATAAAAGAACATCGAAT showed a sensor-assay potency score (higher = more potent) of -0.719.

As to TGAACTTGAACAGCTCACCCTG, the sensor-assay potency score (higher = more potent) was -0.313.

TCTCCTAACACATTTGCTCTAT displayed a sensor-assay potency score (higher = more potent) of -0.331.

Another experiment addresses MAPKAPK2. The description is as above. Particulars: shRNA.
On to TTGTAGTCATCGATGATGGCGT, for which the sensor-assay potency score (higher = more potent) was -0.252.

Regarding TCGTACACATCCACGATCCGTA, the sensor-assay potency score (higher = more potent) turned out to be 0.149.

TTTTTTATCTTGATCTGCTCGT registered a sensor-assay potency score (higher = more potent) of 0.773.

As to TTCTCTTTCTGTGAATGCCTGG, the sensor-assay potency score (higher = more potent) is -0.0857.

For the sequence TTTTATCTTGATCTGCTCGTAG, the sensor-assay potency score (higher = more potent) is 0.563.

In turn, TTGAAGATCTGCAAAACTTTGC returned a sensor-assay potency score (higher = more potent) of 0.0666.

With TCCTCTGATACTTCTGACCATT, the sensor-assay potency score (higher = more potent) was -1.62.

TTTATCTTGATCTGCTCGTAGT gave a sensor-assay potency score (higher = more potent) of -0.523.

Sequence TTGATCTGCAGGCCGGACTTGA gave a sensor-assay potency score (higher = more potent) of -0.944.

The sequence TTGATTGCATGATCCAAGGGTG had a sensor-assay potency score (higher = more potent) of -0.156.

As for TTTTTATCTTGATCTGCTCGTA, the sensor-assay potency score (higher = more potent) was 0.0929.

TTTGTTGATTGCATGATCCAAG returned a sensor-assay potency score (higher = more potent) of -0.653.

(Values after the OligoGym collection.)
Further: reference of the scale not given here.
